Measured values published in PubChem BioAssay AID1159580 (chemical genetic matrix, 2015).
Where “and” joins values, the source holds several entries; their conditions need not be identical. Identical values can stand only once. In all, about 5,500 compounds went through this assay and about 2,000 (36%) were called active. About 18% were inconclusive and are not listed. Rule as the data show it: active = normalized growth mostly below about 0.91 (no sharp cut-off); inconclusive = no clear call, values can overlap the other calls; inactive = mostly above about 0.92. The list shows a part of the results.

Experiment: chemical genetic growth profiling, strain panel (AID 1159580);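 also: tested at 20 µM; growth read once vehicle control cultures reached saturation at 30 °C; 1 = growth at the plate median or of vehicle wells; lower values mean less growth of the strain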
Details: S. cerevisiae deletion strains, growth OD

Measured: normalized growth

Cc1ccsc1/C=C/C1=NCCCN1C
inactive: locus YAL013W, strain DEP1, hits give low values 1.01 | locus YAL021C, strain ccr4, hits give low values 1 | locus YAL026C, strain drs2, hits give low values 0.996 | locus YAL030W, strain snc1, hits give low values 0.996 | locus YBL061C, strain skt5, hits give low values 0.984 | locus YBR009C, strain hhf1, hits give low values 1 | locus YBR021W, strain FUR4, hits give low values 1.02 | locus YBR023C, strain chs3, hits give low values 0.984 | locus YBR171W, strain sec66, hits give low values 0.99 | locus YBR229C, strain ROT2, hits give low values 1.01 | locus YBR231C, strain swc5, hits give low values 1.07 | locus YBR279W, strain paf1, hits give low values 0.992 | locus YCL011C, strain gbp2, hits give low values 0.982 | locus YCL016C, strain dcc1, hits give low values 0.996 | locus YCL029C, strain bik1, hits give low values 0.969 | locus YCL061C, strain MRC1, hits give low values 0.992 | locus YCL069W, strain vba3, hits give low values 0.986 | locus YCR088W, strain abp1, hits give low values 0.993 | locus YDL005C, strain med2, hits give low values 0.983 | locus YDL035C, strain GPR1, hits give low values 1.02 | locus YDL040C, strain nat1, hits give low values 0.985 | locus YDL074C, strain BRE1, hits give low values 0.995 | locus YDL101C, strain DUN1, hits give low values 0.991 | locus YDL134C, strain PPH21, hits give low values 1.02 | locus YDL185W, strain tfp1, hits give low values 0.938 | locus YDL192W, strain arf1, hits give low values 0.972 | locus YDR001C, strain nth1, hits give low values 0.996 | locus YDR069C, strain doa4, hits give low values 0.993 | locus YDR101C, strain arx1, hits give low values 0.965 | locus YDR137W, strain rgp1, hits give low values 0.941 | locus YDR150W, strain NUM1, hits give low values 0.998 | locus YDR159W, strain sac3, hits give low values 0.998 | locus YDR162C, strain NBP2, hits give low values 1.01 | locus YDR195W, strain ref2 1.01 | locus YDR297W, strain sur2, hits give low values 1 | locus YDR318W, strain mcm21, hits give low values 0.972 | locus YDR334W, strain swr1, hits give low values 0.986 | locus YDR335W, strain msn5, hits give low values 0.991 | locus YDR388W, hits give low values 0.98 | locus YDR392W, strain spt3, hits give low values 0.992 | locus YDR502C, strain sam2, hits give low values 1 | locus YEL003W, strain gim4, hits give low values 0.996 | locus YEL037C, strain rad23, hits give low values 0.995 | locus YEL061C, strain CIN8 (second series), hits give low values 0.992 | locus YEL061C, strain CIN8, hits give low values 1 | locus YER015W, strain faa2, hits give low values 0.971 | locus YER016W, strain bim1, hits give low values 0.982 | locus YER110C, hits give low values 0.982 | locus YER111C, strain swi4, hits give low values 0.989 | locus YER155C, strain BEM2 (second series), hits give low values 1 | locus YER155C, strain BEM2, hits give low values 0.988 | locus YER167W, strain BCK2, hits give low values 1.01 | locus YFR010W, strain ubp6, hits give low values 0.992 | locus YGL078C, strain dbp3, hits give low values 0.984 | locus YGL086W, strain mad1, hits give low values 1.01 | locus YGL167C, strain pmr1, hits give low values 0.987 | locus YGL173C, strain kem1, hits give low values 0.987 | locus YGL227W, strain vid30, hits give low values 0.991 | locus YGL240W, strain doc1, hits give low values 1 | locus YGL248W, strain PDE1, hits give low values 1.02 | locus YGL253W, strain hxk2, hits give low values 0.995 | locus YGR078C, strain PAC10, hits give low values 1 | locus YGR135W, strain pre9, hits give low values 1.01 | locus YGR229C, strain SMI1, hits give low values 1.03 | locus YGR252W, strain gcn5, hits give low values 1.06 | locus YHR013C, strain ard1, hits give low values 0.978 | locus YHR027C, strain rpn1, hits give low values 0.982 | locus YHR030C, strain SLT2, hits give low values 1 and 0.986 | locus YHR079C, strain IRE1 (second series), hits give low values 0.963 | locus YHR079C, strain IRE1, hits give low values 0.974 | locus YHR094C, strain hxt1, hits give low values 0.956 | locus YHR129C, strain ARP1, hits give low values 1 | locus YHR142W, strain chs7, hits give low values 0.997 | locus YHR200W, strain rpn10, hits give low values 0.984 | locus YIL066C, strain RNR3, hits give low values 0.998 | locus YIL073C, strain SPO22, hits give low values 0.91 | locus YIL125W, strain kgd1, hits give low values 0.984 | locus YIR030C, strain dcg1, hits give low values 0.976 | locus YJL092W, strain hpr5, hits give low values 0.993 | locus YJL095W, strain BCK1 (second series), hits give low values 0.991 | locus YJL095W, strain BCK1, hits give low values 0.988 and 1 | locus YJL115W, strain asf1, hits give low values 0.99 | locus YJL129C, strain trk1, hits give low values 0.985 | locus YJL134W, strain LCB3, hits give low values 1 | locus YJL154C, strain vps35, hits give low values 0.984 | locus YJL164C, strain tpk1, hits give low values 0.99 | locus YJL166W, strain qcr8, hits give low values 0.994 | locus YJL168C, strain set2, hits give low values 0.984 | locus YJL187C, strain SWE1 (second series), hits give low values 0.99 | locus YJL187C, strain SWE1, hits give low values 0.997 | locus YJR043C, strain POL32, hits give low values 1.01 | locus YJR066W, strain TOR1, hits give low values 0.967
